Some of the results follow. Inconclusive results are not listed. The source made the active and inactive calls. The call rests on the fitted dose curve; in most records, active means well fitted curve in the direction sought with a large enough effect; inconclusive means small, poorly fitted or top-dose-only effect, or effect the other way, or another doubt; inactive means no such curve, though single readings can be large or run the other way. Residues, ends and D or L forms follow the SMILES beside them. *: point of attachment. OPac = O=C(CO*)c1ccccc1; Bz = O=C(c1ccccc1)*

Chain of Thyrotropin-releasing hormone receptor (Homo sapiens) (P34981 whole entry, looked up): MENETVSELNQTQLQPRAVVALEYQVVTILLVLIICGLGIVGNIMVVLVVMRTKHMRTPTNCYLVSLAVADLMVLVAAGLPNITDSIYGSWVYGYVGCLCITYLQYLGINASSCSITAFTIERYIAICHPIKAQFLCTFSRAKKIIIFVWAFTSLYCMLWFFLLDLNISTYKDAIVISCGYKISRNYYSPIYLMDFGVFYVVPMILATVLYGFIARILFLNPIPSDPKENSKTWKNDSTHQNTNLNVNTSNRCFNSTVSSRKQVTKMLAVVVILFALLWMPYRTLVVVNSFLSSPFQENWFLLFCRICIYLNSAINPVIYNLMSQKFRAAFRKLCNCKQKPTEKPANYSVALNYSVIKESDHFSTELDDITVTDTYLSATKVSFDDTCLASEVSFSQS

The target of the test is Thyrotropin-releasing hormone receptor (Homo sapiens) (UniProt P34981). In words: qHTS for Small Molecule Agonists and Allosteric Enhancers of Human TRH Receptor: Confirmation Screen for Enhancers. Further: 0% is about no effect. The note with it: TRH receptor cell assay, enhancer confirmation qHTS; series mostly up to 46.1 µM; activity change, negative = inhibition: at the top concentration. The source says:
NIH Chemical Genomics Center [NCGC]
NIH Molecular Libraries Probe Centers Network [MLPCN]
Assay Submitter (PI): Marvin Gershengorn
This project aims to identify small drug-like molecules that activate (agonists) the thyrotropin releasing hormone (TRH) receptor (TRHR) or enhance its TRH-stimulated activity (allosteric enhancers). TRHR, a drug-accessible cell surface receptor expressed in specific brain regions, and its ligand TRH have been implicated in several central nervous system disorders, including depression and anxiety. Small molecule TRHR agonists or allosteric enhancers that are metabolically stable and able to cross the blood-brain barrier might serve as probes to elucidate the roles of brain TRH receptors in animal models, and might be valuable as lead compounds for the development of drugs to treat patients with central nervous system disorders.
Upon TRHR-Gq activation in TRHR cells, intracellular calcium is released from stores in the endoplasmic reticulum. […] This primary screen measures compound-induced enhancement of an EC20 stimulation of the receptor by its native ligand.
For the HTS assay freshly prepared cells are plated at a density of 2000/well in 3 ul of complete DMEM medium containing 10% serum in 1536-well plates and cultured over night at 37 C in a humidified incubator with 5% CO2. The next day, 2 ul of a no wash calcium dye (ABD Bioquest) was added to the cells and plates were incubated at room temperature for 1 hour. For the assay, assay plates were loaded into the FDSS kinetic plate reader. A 10 cycle (1 second/cycle) baseline measurement is taken and then the FDSS online 1536 pintool delivers 23 nl of compound library (as well as TRH controls) to the plate. The plate is measured for kinetically at 1 cycle/sec for 180 seconds and is considered to be the agonist portion of the assay (eg, compounds which activate a positive calcium response during this portion are flagged as potential agonists). Following the 180 second read, 1 ul of either an EC20 (positive modulation assay) is delivered by an onboard pipette head. Measurements are taken kinetically for an additional 180 seconds.
TRHR FDSS Screening Protocol
1. Reagent, 3 uL 2000 cells/well 1536 TC treated Black plate in media containing 10% FCS
2. Time, 18 hours, 33.5C 5% CO2 (cells grown at 37C)
3. Reagent, 2 uL ABD fluo-8 Ca dye
4. Time, 30 min-1.5hrs hours, Room temp (6 plates/batch)
5. Detector, EX 480/EM 530C, FDSS 10 cycles baseline (1sec/cycle)
6. Compound, 23 nL of stock solution from library
7. Detector, EX 480/EM 530C, FDSS 230 cycles (1sec/cycle) Agonist mode
8. Compound, 1 ul EC20 of TRH made up in HEPES HBSS, 10 nM final
9. Detector, EX 480/EM 530C, FDSS 100 cycles (1sec/cycle) Potentiator mode
On to `CC1=C(C)CC(C(=O)NC(C)CCc2ccccc2)C(C(=O)O)C1` (stereo not given), for which the “activity change, negative = inhibition” value was -4.33% (inactive).

Regarding `CC(=O)N1CCN(CC(=O)Nc2ccc(C)c(F)c2)CC1`, the “activity change, negative = inhibition” value is 1.27% (inactive).

Consider `NS(=O)(=O)c1cccc(NC(=O)CSc2nc3ccccc3n2-c2ccccc2)c1`, for which the “activity change, negative = inhibition” value is -3.66% (inactive).

For the compound `COc1cc(C2C3=C(CCCC3=O)OC3=C2C(=O)CCC3)ccc1OCC(=O)Nc1ccccc1`, the “activity change, negative = inhibition” value was -3.25% (inactive).

Regarding `O=C1NC(=O)C2C1C(c1ccc([N+](=O)[O-])cc1)=NN2Cc1ccccc1` (stereo not given), the “activity change, negative = inhibition” value was -0.0147% (inactive).

In the case of `Cc1cc(C)c2nc3nc(C)cc(C)c3c(N)c2c1`, the “activity change, negative = inhibition” value is -10.9% (inactive).

Take `Cc1cc(C(=O)CCl)c(C)n1CC1COc2ccccc2O1` (stereo not given): the “activity change, negative = inhibition” value is -7.04% (inactive).

For `O=C1C(=O)N(CCCO)C(c2ccccc2)/C1=C(\O)c1ccc(Br)cc1` (stereo not given), the “activity change, negative = inhibition” value was -0.976% (inactive).

For the compound `COc1ccc(Cl)cc1NC(=O)CN(C)Cc1ccc(OC)c(OC)c1`, the “activity change, negative = inhibition” value is 3.53% (inactive).

Regarding `CCOC(=O)C1=C(O)/C(=C/c2cc(C)n(-c3ccccc3)c2C)N=C1C`, the “activity change, negative = inhibition” value was -3.74% (inactive).

For the compound `Cc1csc(CN(C)C(=O)CC2C(=O)NCCN2CC(C)(C)C)n1` (stereo not given), the “activity change, negative = inhibition” value was -1.78% (inactive).

As to `C/C(=N/OC(=O)c1ccc(Br)cc1)c1ccc(C)cc1`, the “activity change, negative = inhibition” value is -0.906% (inactive).

For the compound `Cn1cccc1C1(C(F)(F)F)NCCNC1=O` (stereo not given), the “activity change, negative = inhibition” value was -9.47% (inactive).

Consider `CSc1nnnn1-c1c(C)cc(C)cc1C`, for which the “activity change, negative = inhibition” value is 2.92% (inactive).

On to `COc1ccc(CCn2ccc(O)c(Cc3ccc(Cl)cc3Cl)c2=O)cc1OC`, for which the “activity change, negative = inhibition” value is -5.51% (inactive).

As for `Cc1ccc(-c2cn(S(=O)(=O)c3cccc([N+](=O)[O-])c3)nc2N)cc1`, the “activity change, negative = inhibition” value is 5.91% (inactive).

With `CN(C(=O)CSc1nnc(Nc2ccccc2)s1)C1CCS(=O)(=O)C1` (stereo not given), the “activity change, negative = inhibition” value was -2.15% (inactive).

On to `O=C(CN1C(=O)c2cccc3cccc1c23)Nc1ccccc1`, for which the “activity change, negative = inhibition” value is -1.92% (inactive).

As to `O=C(CNC(=O)c1ccccc1)NCC(=O)OCC(=O)c1ccccc1` (Bz-Gly-Gly-OPac), the “activity change, negative = inhibition” value was -2.83% (inactive).

Turning to `C/C(=C\c1ccco1)CN1CCC(N2CCC(C(=O)N3CCOCC3)CC2)CC1`, the “activity change, negative = inhibition” value was -0.0999% (inactive).

In the case of `O=c1[nH]c2cccnc2n(CCNc2ncc(C(F)(F)F)cc2Cl)c1=O`, the “activity change, negative = inhibition” value was 0.268% (inactive).

As for `O=c1o[nH]c(-c2ccccc2)c1N=Nc1c(F)cccc1Cl`, the “activity change, negative = inhibition” value was -7.87% (inactive).

Regarding `CC(C)c1nnc(NC(=O)CCC(=O)N2CCN(c3cccc(Cl)c3)CC2)s1`, the “activity change, negative = inhibition” value is -8.62% (inactive).

As to `CC(=O)c1cc(NC(=O)c2ccccc2)c(=O)oc1/C=C/N(C)C`, the “activity change, negative = inhibition” value is 0.662% (inactive).

Take `CCOc1ncccc1C(=O)OCC(=O)N1c2ccccc2CC1C` (stereo not given): the “activity change, negative = inhibition” value was -1.35% (inactive).

On to `COc1cc(/C=C(\C#N)c2nc3ccccc3[nH]2)ccc1O`, for which the “activity change, negative = inhibition” value is -0.256% (inactive).

Turning to `N#Cc1ccc(Oc2cc(C(F)(F)F)nc(-c3ccccn3)n2)cc1`, the “activity change, negative = inhibition” value was -2.68% (inactive).

For the compound `Cc1ccc(Cl)c(OCC(=O)N2CCc3ccccc3C2)c1`, the “activity change, negative = inhibition” value was -14.7% (inactive).

Turning to `CC1(C)Cc2c(cnn2-c2cccc(F)c2)C(NC(=O)c2cc[n+]([O-])cc2)C1` (stereo not given), the “activity change, negative = inhibition” value was -3.62% (inactive).

For the compound `Cc1cc(S(=O)(=O)c2cc3ccc(O)c(C)c3oc2=O)ccc1F`, the “activity change, negative = inhibition” value was -3.01% (inactive).

As for `Cc1ccc(S(=O)(=O)N2CCN(CC(=O)N/N=C/c3ccc(Br)s3)CC2)cc1`, the “activity change, negative = inhibition” value is -4.75% (inactive).

Consider `COC(=O)c1cc(N2CCNCC2)nc2ccccc12`, for which the “activity change, negative = inhibition” value was -2.19% (inactive).

With `NC(N)=Nc1nc(-c2ccccc2)c2cc(Cl)ccc2n1`, the “activity change, negative = inhibition” value is -3.05% (inactive).

Regarding `CC(=O)n1c(C=Nc2ccccc2)c(O)c2ccccc21`, the “activity change, negative = inhibition” value was -1.01% (inactive).

Take `CCc1nnc(NC(=O)[C@@H](NC(=O)c2cccc(C)c2)C(C)C)s1`: the “activity change, negative = inhibition” value was -7% (inactive).

For the compound `Cc1cccn2c(=O)c3cc(C(=O)NC4CCCCC4)sc3nc12`, the “activity change, negative = inhibition” value is 0.429% (inactive).

For the compound `CCc1ccccc1NC(=O)/C(=C/c1ccccc1)c1ccccc1`, the “activity change, negative = inhibition” value is 0.209% (inactive).

On to `Cc1nn(Cc2ccccc2)c(C)c1C(=O)N1CCN(CC(=O)Nc2ccccc2Cl)CC1`, for which the “activity change, negative = inhibition” value is -4% (inactive).

Turning to `Cc1c(/C=N\NC(=O)c2cc3ccccc3o2)c2ccccc2n1C`, the “activity change, negative = inhibition” value is 2.39% (inactive).

For `c1cnc(N2CCN(c3ccc4ccccc4n3)CC2)nc1`, the “activity change, negative = inhibition” value is -7.49% (inactive).

The record behind these values is PubChem BioAssay AID493076 (National Center for Advancing Translational Sciences (NCATS), 2011).
